The record followed here is PubChem BioAssay AID651597 (National Center for Advancing Translational Sciences (NCATS), 2012).

Hit rate of the full screen: of about 1,100 compounds, about 390 (35%) were called active. Roughly 30% stayed inconclusive and do not appear here. This is one part of the list. Unmarked numbers belong to inactive results. Calls come from the whole dose curve; as a rule, active = well fitted inhibition curve with a large enough effect; inconclusive = small, poorly fitted or top-dose-only effect; inactive = flat fitted curve, though single readings scatter.
% is set by controls: 0 for no effect and ±100 for the full control effect; potency is the fitted concentration of half-maximal effect.

For this test, the target named is Luciferin 4-monooxygenase (Photinus pyralis) (UniProt P08659). The test is described as follows: qHTS of Nrf2 Activators: Hit Validation in Secondary FLuc Assay. Note: nearly all actives have a fitted effect of over 65% in size. As to conditions: firefly luciferase inhibition counter-screen, luminescence; series mostly up to 57.5 µM; activity, negative = inhibition: at the top concentration. In outline:
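Purified firefly luciferase is tested for inhibition by compounds in the presence of its substrates, ATP and D-luciferin, each at Km. Inhibition marks likely false positives arising from reporter-enzyme stabilization.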
As for `Clc1ccsc1-c1csc(-c2cccnc2)n1`, the Potency is 3.38 µM (active). Take `O=S(=O)(c1ccc(F)cc1)c1snnc1-c1ccccc1`: the “activity, negative = inhibition” value was -23.6%. Still for that read-out and setting: the value for `Brc1ccc(-c2nnc(-c3cccnc3)c3conc23)cc1` was -20.3%.

Take `COc1ccccc1NC(=O)c1nc(S(=O)(=O)Cc2ccccc2)ncc1Cl`: the Potency is 2.69 µM (active). Consider `COC1=C(C)C(O)=C(C(=O)/C=C/c2ccccc2)C(=O)C1(C)C`, for which the “activity, negative = inhibition” value was -7.39%. Same read-out and setting: the value for `CCOC(=O)CCn1c(=O)c2cccn2c2cccnc21` was -1.77%. In the case of `O=C(Nc1nccs1)c1cc(-c2ccco2)nc2ccccc12`, the Potency was 6.01 µM (active).

For the compound `O=C(Nc1nnc(-c2ccccc2F)s1)C1CCCO1` (stereo unspecified), the Potency is 10.7 µM (active). Still for that read-out and setting: the value for `O=C(Nc1ccc(Br)c(C(F)(F)F)c1)c1ccccc1` was 9.53 µM (active); that for `c1coc(-c2cnc3ccccc3n2)c1` was 2.69 µM (active); that for `Cc1cc(C)n2nc(-c3ccc(F)cc3)cc2n1` was 1.51 µM (active). Consider `O=C(Cn1cnc2ccccc21)N/N=C/C(Br)=C/c1ccccc1`, for which the “activity, negative = inhibition” value was -29.9%. For `O=C(NNC(=O)c1nc(Cl)ccc1Cl)c1ccc(F)cc1`, the “activity, negative = inhibition” value was -24.8%. Take `CS(=O)(=O)Cc1nc2ccccc2oc1=O`: the “activity, negative = inhibition” value was 0.923%. On the same count and under the same terms, the value for `N#Cc1nc(-c2ccco2)oc1N1CCCC1` was 6.93%. Consider `CCOC(=O)c1ccccc1N/C=C/C(=O)c1ccccc1`, for which the Potency is 10.7 µM (active). As to `Cn1c(NC(=O)/C=C/c2ccccc2)cc(=O)n(C)c1=O`, the Potency was 8.49 µM (active). Same read-out and setting: under `Oc1c(-c2cc(-c3ccco3)[nH]n2)ccc2ccccc12` stands 0.953 µM (active); under `CC(/C=C/c1ccco1)=N\NC(=O)CNc1ccc2ccccc2c1`, 15.1 µM (active).

On to `CC(=O)Oc1ccc(-c2nc3c(C)cccc3c(=O)o2)cc1`, for which the “activity, negative = inhibition” value was -26.3%. The same measure, in the same setting: under `Clc1nc(NCc2ccco2)nc(N2CCCCC2)n1` stands -3.37%. As for `CCn1c(NC(=O)c2cccs2)nc2ccccc21`, the Potency was 12 µM (active).

Turning to `COc1ccc(O)c(-c2cc(-c3ccc(F)cc3)n[nH]2)c1`, the Potency was 4.78 µM (active). Turning to `Cc1ccc(N=C/C(C(=O)C(F)(F)F)=C(\O)c2ccco2)cc1Cl`, the Potency is 3.01 µM (active).

As for `CCNc1ccc(-c2nc(-c3ccco3)no2)cc1[N+](=O)[O-]`, the Potency is 0.19 µM (active). As to `S=c1[nH]nc(COc2ccccc2)n1/N=C/C(Cl)=C/c1ccccc1`, the Potency was 19 µM (active). Still for that read-out and setting: under `COc1ccccc1NC(=O)c1ncn(-c2ccccc2)n1` stands 10.7 µM (active).

As for `CC1CCCCC1NC(=O)COC(=O)c1c2c(nc3ccccc13)/C(=C/c1ccco1)CC2` (stereo unspecified), the Potency is 4.78 µM (active). For the compound `COC(=O)[C@@]1(Sc2ccc(C)cc2)CC(=O)N(C(=O)/C=C/c2ccccc2)[C@@H]1c1ccccc1`, the “activity, negative = inhibition” value is -4.35%. With `Cc1ccc(S(=O)(=O)c2nc(S(C)(=O)=O)sc2N2CCOCC2)cc1`, the “activity, negative = inhibition” value was 7.7%. As for `c1ccc2nc3c(ccc4ccccc43)cc2c1`, the Potency is 1.35 µM (active). Take `O=C(/C=C/Nc1ccc(F)cc1)c1cccs1`: the Potency is 0.19 µM (active). `O=C(NC(=S)Nc1cc(C(F)(F)F)ccc1Cl)c1ccccc1`: the “activity, negative = inhibition” value was -18.4%.

Turning to `c1ccc(-c2cc3c(ccc4nonc43)nn2)cc1`, the “activity, negative = inhibition” value was -18.2%.

In the case of `Clc1ccc2c(NCc3ccccn3)ncnc2c1`, the “activity, negative = inhibition” value is -0.91%.

Take `O=C(N=Nc1c(O)[nH]c2ccc(Br)cc12)c1ccco1`: the Potency is 10.7 µM (active). Still for that read-out and setting: under `O=C1S/C(=C\C=C\c2ccco2)C(=O)N1c1ccccc1` stands 6.75 µM (active).

In the case of `COc1cccc(-c2nc(-c3ccccc3)no2)c1`, the Potency is 0.151 µM (active). As for `Cn1c(=O)oc2cc(NC(=O)CCl)ccc21`, the “activity, negative = inhibition” value is 6.28%. Take `COc1cc(OCc2ccccc2)c(C(=O)/C=C/c2ccc3c(c2)OCO3)c(OC)c1OC`: the “activity, negative = inhibition” value was 2.26%. Consider `[O-][n+]1onc2c3ccnnc3ccc21`, for which the “activity, negative = inhibition” value is -2.23%. Still for that read-out and setting: the value for `CC(C)Cc1cc(-c2ccco2)c(C#N)c(N)n1` was -13.5%.

In the case of `N#Cc1sc2nc(-c3ccccc3)cc(C(F)(F)F)c2c1N`, the “activity, negative = inhibition” value was -16.1%. Consider `O=C(Nc1cnc2ccccc2c1)c1ccco1`, for which the Potency was 1.35 µM (active). As for `COc1ccc(NC(=O)CSc2ccc(-c3ccco3)nn2)c(OC)c1`, the Potency was 3.38 µM (active). Still for that read-out and setting: under `c1ccc(-c2cnc(-c3ccccc3)nn2)cc1` stands 0.301 µM (active). For the compound `COc1cccc(NC(=O)c2nn(C)cc2Br)c1`, the Potency is 12 µM (active). Regarding `Clc1cccc(Cc2c(-c3ccco3)nc3c4ccccc4ccn23)c1`, the Potency was 1.9 µM (active). For the compound `Cc1ccccc1CS(=O)(=O)c1cnc2ccccc2n1`, the “activity, negative = inhibition” value is -24.2%. On to `O=C(CNC(=S)NC(=O)c1ccccc1Br)c1ccccc1`, for which the “activity, negative = inhibition” value is -2.89%. Same read-out and setting: the value for `Cc1cc(=O)oc2c(C(=O)/C=C/c3ccccc3)c(O)ccc12` was 2.7%. On the same count and under the same terms, under `COc1ccc(Cl)cc1NC(=O)c1cc(C)no1` stands 5.19%.

On to `Cc1nc([N+](=O)[O-])c(Br)n1Cc1ccccc1`, for which the “activity, negative = inhibition” value was 2.06%. For the compound `O=[N+]([O-])c1cc(Cl)cc(/C=N/Nc2nc3ccccc3s2)c1O`, the Potency was 13.5 µM (active). `O=C(CCS(=O)(=O)c1ccccc1)Nc1nc(-c2ccccn2)cs1`: the “activity, negative = inhibition” value was -28.2%.

Consider `O=C1C=C(Nc2cccc(Cl)c2)CC(c2ccco2)C1` (stereo unspecified), for which the “activity, negative = inhibition” value was 1.07%. With `CC(=O)c1cc2c(cc1NC(=O)CSc1nc3ccccc3o1)OCO2`, the “activity, negative = inhibition” value was -5.24%.

For `O=C(/C=C/c1ccc(-c2ccccc2[N+](=O)[O-])o1)c1ccccc1`, the Potency was 5.36 µM (active).

In the case of `O=[N+]([O-])c1ccccc1N/N=C/c1c[nH]c2ccccc12`, the Potency is 0.601 µM (active). Regarding `COC(=O)C1=C(C)N(c2ccc(Br)cc2)C(=O)/C1=C\c1ccco1`, the “activity, negative = inhibition” value was -25.3%.

Consider `COc1ccc(-c2nnc3c4ccccc4c(C)nn23)cc1`, for which the Potency was 7.57 µM (active). As for `O=C(COCc1cc(-c2cccs2)on1)Nc1cc(Cl)ccc1O`, the “activity, negative = inhibition” value is -0.806%. For `CCOC(=O)N1CCc2c(sc3c2C(=O)NC(c2ccccc2)N3)C1` (stereo unspecified), the Potency is 6.75 µM (active). In the case of `O=c1c2ccccc2oc2ccc(-c3ccc4cc[nH]c4c3)cc12`, the Potency is 0.135 µM (active). Take `Cc1ccc(CNC(=O)c2sccc2-n2cccc2)cc1`: the “activity, negative = inhibition” value is -11.8%.

On to `O=C(C=Cc1ccco1)c1ccc2ccccc2c1`, for which the Potency is 0.239 µM (active). The same measure, in the same setting: the value for `COc1ccc(Cl)cc1C(=O)O/N=C(\N)c1ccc(Cl)cc1` was 9.53 µM (active).

As to `CN1c2ccsc2/C(=N/Nc2ccccc2)CS1(=O)=O`, the Potency was 7.57 µM (active). Regarding `FC(F)(F)c1cc(-c2ccco2)nc(-n2nnc3ccccc32)n1`, the “activity, negative = inhibition” value was -18.6%. For the compound `O=C1/C(=C/c2ccccc2O)SC(=S)N1Cc1cccnc1`, the Potency is 16.9 µM (active). Turning to `O=C(CC(=O)c1ccccn1)c1ccccc1`, the Potency is 5.36 µM (active). With `Brc1ccc2nc(-c3ccco3)c(Cc3ccsc3)n2c1`, the Potency is 5.36 µM (active). As for `Cc1csc(-c2ccc3cc(Cl)cc(Cl)c3n2)n1`, the Potency was 2.69 µM (active). The same measure, in the same setting: the value for `Brc1cc(Br)c2nc(-c3cccs3)ccc2c1` was 3.01 µM (active). Take `Cn1c(/C(C#N)=C(\O)c2cc(Cl)sc2Cl)nc2ccccc21`: the “activity, negative = inhibition” value is -24.2%.

On to `CC1CCN(CC2C(=O)O[C@@H]3C[C@@]4(C)CCC[C@H](C)C4=C[C@H]23)CC(C)(C)C1` (stereo partly specified), for which the “activity, negative = inhibition” value is -1.7%. Consider `Cc1ccc(/C=C/C(=O)OCC(=O)Nc2cccnc2Cl)o1`, for which the “activity, negative = inhibition” value is -0.884%. For `O=C(CSc1nnc(-c2ccco2)c(-c2ccco2)n1)c1ccccc1`, the Potency was 2.69 µM (active). For `O=C(/C(C=Nc1ccc(F)cc1)=C(/O)c1ccco1)C(F)(F)F`, the Potency is 10.7 µM (active). On the same count and under the same terms, under `c1ccc(N=NC2=NN(c3ccccc3)CS2)cc1` stands 2.13 µM (active). With `COc1cc(OC)c(NC(=O)c2ccco2)cc1Cl`, the “activity, negative = inhibition” value is -28.1%. As for `O=C(CCN1C(=O)c2cccc3cccc(c23)C1=O)Nc1ccon1`, the “activity, negative = inhibition” value is -23.6%. On to `O=c1cc(-c2ccccc2Cl)oc2c(Br)ccc(O)c12`, for which the Potency was 2.39 µM (active).

For the compound `O=C1c2cccc3cccc(c23)C(=O)N1CCCN(C(=O)c1cccs1)c1cccc(F)c1`, the “activity, negative = inhibition” value was 5.37%.

Turning to `[O-][n+]1onc2c1CCc1c-2nn(-c2ccccc2Cl)[n+]1[O-]`, the “activity, negative = inhibition” value is 7.06%. With `Fc1cccc2sc(Nc3nc4ccccc4s3)nc12`, the Potency was 2.13 µM (active). In the case of `Cc1c(=O)n(OCc2ccc(Cl)cc2)c2ccccc2[n+]1[O-]`, the “activity, negative = inhibition” value is 1.48%. Turning to `CC(=O)Oc1c(-c2ccco2)oc2ccccc2c1=O`, the “activity, negative = inhibition” value was -8.33%.

For the compound `CC(C)(C)/C(O)=C/c1nc2cc(Cl)ccc2oc1=O`, the “activity, negative = inhibition” value was 3.24%. `O=c1oc(CCCO)cc2ccc(C#Cc3ccsc3)cc12`: the Potency was 2.39 µM (active). In the case of `Cc1ccc2nc(/C(C#N)=C\c3ccc([N+](=O)[O-])o3)[nH]c2c1`, the Potency was 8.49 µM (active). Still for that read-out and setting: the value for `O=C(/C=C/Nc1ccc(F)c(Cl)c1)c1ccco1` was 1.69 µM (active). For `Cc1cc(CNC(=O)c2cccc([N+](=O)[O-])c2)c2ccccc2n1`, the “activity, negative = inhibition” value is 9.05%. As to `CC(C)OC(=O)c1cn(-c2ccccc2)nc1-c1ccco1`, the Potency is 6.75 µM (active). As to `COc1ccc(N=Nc2ccc(O)c3ncccc23)cc1`, the Potency is 9.53 µM (active). Same read-out and setting: the value for `CCN=c1scc(C)n1/N=C/c1ccsc1` was 6.75 µM (active). Regarding `Cc1ccc(C)c(NC(=S)c2nc3ccccc3s2)c1`, the Potency was 10.7 µM (active). As for `CCOc1cc2ccccc2cc1C(=O)Nc1ccccn1`, the Potency was 5.36 µM (active). Turning to `COc1cc(OC)c(OC)cc1/C=C1/Cc2ccccc2C1=O`, the “activity, negative = inhibition” value is 3.06%. On to `Cc1noc(C)c1COc1ccccc1C(=O)NNC(=O)c1ccccc1F`, for which the “activity, negative = inhibition” value was -1.09%. For the compound `CSc1nsc(SC)c1NC(=O)Nc1ccccn1`, the “activity, negative = inhibition” value was -27.9%.
